Drawing on PubChem BioAssay (NCI), this text covers growth for twelve compounds.

Among the test systems are HCT-15 colon; HT29 colon; SNB-75 CNS; SNB-19 CNS; U251 CNS; PC-3 prostate; SK-MEL-5 melanoma; UACC-62 melanoma; LOX IMVI melanoma; SK-MEL-28 melanoma.
What all share (test): NCI-60 one-dose screen, 48 h (100 = growth as untreated, 0 = no growth, -100 = all killed)
Common to all, as to conditions: 10 µM unless noted

About 83,000 compounds went through this panel and 20% of them were active in at least one assay; those are over-represented in the sample as a whole.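 Assay: single dose, 48 h. Readout: percent growth (0 = no net growth; negative = cell death). Active: <10.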 A number with no mark means an inactive call. Activity calls are given as the source filed them.

With `COc1ccc(Nc2nccc(Nc3ccc4[nH]ncc4c3)n2)cc1`, the growth with HCT-15 colon is 6.21% (active); in the assay on HT29 colon, 12.1%; in the assay on SNB-75 CNS, 65.8%; with SNB-19 CNS it was 59.7%; in the assay with U251 CNS it was 35.5%; in the assay with PC-3 prostate, 13.5%. Further, the growth in the assay with SK-MEL-5 melanoma was 1.85% (active); in the assay on UACC-62 melanoma, 38.6%; in the assay on LOX IMVI melanoma, 19%; in the assay with SK-MEL-28 melanoma, 65.8%.

For `Cc1[nH]c(C2CC(c3ccc(C(F)(F)F)c(F)c3)=NN2C)c(C)c1C(=O)NCC(F)(F)F` (stereo not given), the growth was 92.2% in the assay on HCT-15 colon; 102% in the assay on HT29 colon; 96.9% with SNB-75 CNS; 91.9% in the assay on SNB-19 CNS; 96.8% in the assay with U251 CNS; 98.1% with PC-3 prostate. For the same compound, the growth was 93.6% in the assay on SK-MEL-5 melanoma, 82.3% in the assay on UACC-62 melanoma, 93.1% in the assay on LOX IMVI melanoma and 101% with SK-MEL-28 melanoma.

Regarding `CCN1C(=O)N(CC)C2C1NC(=S)N2/N=C/C=C/c1ccccc1` (stereo not given), the growth with HCT-15 colon was 12.4%; in the assay with HT29 colon it was 3.6% (active); in the assay with SNB-75 CNS it was 42.2%; in the assay on SNB-19 CNS, 19.5%; with U251 CNS, 15.5%; in the assay with PC-3 prostate, 20.6%. Further, the growth was -30% (active) with SK-MEL-5 melanoma, 23% in the assay on UACC-62 melanoma, 14.3% with LOX IMVI melanoma and 61% in the assay with SK-MEL-28 melanoma.

On to `CCOC(=O)/C(=C/c1ccc([N+](=O)[O-])cc1)C(=O)c1ccccc1`, for which the growth with HCT-15 colon is -15.2% (active); in the assay with HT29 colon, -23.7% (active); in the assay with SNB-75 CNS, 47%; in the assay with SNB-19 CNS, 51.5%; with U251 CNS it was 26%; with PC-3 prostate, 5.94% (active). For the same compound, the growth in the assay with SK-MEL-5 melanoma is 62.4%; in the assay on UACC-62 melanoma, 19.7%; with LOX IMVI melanoma, -68.2% (active); in the assay on SK-MEL-28 melanoma, -29.4% (active).

Consider `C=C(C)[C@@H]1CC[C@]2(C(=O)NC(C)=O)CC[C@]3(C)[C@H](CC[C@@H]4[C@@]5(C)CCCNC(C)(C)[C@@H]5CC[C@]43C)[C@@H]12`, for which the growth was -33.2% (active) in the assay on HCT-15 colon; -5.24% (active) in the assay on HT29 colon; 52% in the assay with SNB-75 CNS; 58.3% in the assay on SNB-19 CNS; -41.6% (active) with U251 CNS; 27.4% in the assay on PC-3 prostate. The growth with SK-MEL-5 melanoma was -94.5% (active); with UACC-62 melanoma, 81.6%; with LOX IMVI melanoma, -81.8% (active); in the assay with SK-MEL-28 melanoma, -88.4% (active).

Regarding `C=C(C)[C@@H]1CCC[C@]2(C(=O)OC)CC[C@]3(C)[C@@H](CC[C@@H]4[C@@]5(C)CCCNC(C)(C)[C@@H]5CC[C@]43C)[C@@H]12`, the growth is 93.1% in the assay with HCT-15 colon; 56.5% with HT29 colon; 91.7% in the assay on SNB-75 CNS; 88.3% in the assay on SNB-19 CNS; 94.1% in the assay on U251 CNS; 74.1% with PC-3 prostate. Also, the growth is 90% in the assay on SK-MEL-5 melanoma, 87.8% in the assay on UACC-62 melanoma, 97.8% in the assay on LOX IMVI melanoma and 94.3% in the assay with SK-MEL-28 melanoma.

With `COc1ccc(-n2c(=O)n(-c3ccc(-c4nc5ccc(F)cc5s4)cc3)c(=O)c3cccnc32)cc1`, the growth with HCT-15 colon was 101%; in the assay on HT29 colon it was 87.3%; in the assay on SNB-75 CNS, 75.2%; with SNB-19 CNS it was 98.5%; in the assay on U251 CNS, 96.9%; with PC-3 prostate it was 94.5%. Also, the growth in the assay with SK-MEL-5 melanoma was 101%; in the assay with UACC-62 melanoma, 87.4%; in the assay with LOX IMVI melanoma, 99.5%; in the assay with SK-MEL-28 melanoma it was 107%.

Consider `COc1ccc(C2=NN(C=O)C(c3ccc(Oc4nc5c(c(=O)n(C)c(=O)n5C)n4C)c(OC)c3)C2)cc1` (stereo not given), for which the growth in the assay on HCT-15 colon was 88.9%; in the assay with HT29 colon, 71.8%; in the assay on SNB-75 CNS, 94.1%; with SNB-19 CNS, 69.1%; with U251 CNS, 90.1%; in the assay with PC-3 prostate it was 78.4%. In addition, the growth with SK-MEL-5 melanoma was 59.8%; in the assay on UACC-62 melanoma, 88.5%; in the assay with LOX IMVI melanoma, 68.2%; in the assay on SK-MEL-28 melanoma, 97.8%.

In the case of `O=C(O)c1nn(-c2ccc(Cl)cc2)nc1N1CCCC1`, the growth with HCT-15 colon is 92.2%; in the assay with HT29 colon, 104%; in the assay with SNB-75 CNS it was 85.7%; with SNB-19 CNS, 103%; in the assay with U251 CNS, 92.3%; with PC-3 prostate it was 95.4%. The growth with SK-MEL-5 melanoma is 96.4%; in the assay with UACC-62 melanoma it was 99.6%; in the assay on LOX IMVI melanoma, 93.6%; in the assay on SK-MEL-28 melanoma it was 105%.

As for `CCCCCCCCNc1ncnc2c1ncn2Cc1nnc2c3ccccc3c(Cl)nn12`, the growth in the assay with HCT-15 colon is 32.8%; in the assay with HT29 colon, 44.1%; in the assay on SNB-75 CNS it was 37.6%; in the assay on SNB-19 CNS it was 56.2%; in the assay on U251 CNS, 44.8%; in the assay with PC-3 prostate it was 36.5%. For the same compound, the growth is 39.3% with SK-MEL-5 melanoma, 29.9% in the assay with UACC-62 melanoma, 12.8% with LOX IMVI melanoma and 62.9% in the assay on SK-MEL-28 melanoma.

As for `CCc1ccc(Cc2cnc(NC(=O)c3cc(C)oc3C)s2)cc1`, the growth in the assay on HCT-15 colon was 24.3%; with HT29 colon, 10.8%; in the assay with SNB-75 CNS it was -4.36% (active); in the assay with SNB-19 CNS it was 37.1%; in the assay on U251 CNS, 33.3%; in the assay on PC-3 prostate it was 37.7%. In addition, the growth in the assay with SK-MEL-5 melanoma is 36.8%; with UACC-62 melanoma, 25.3%; in the assay on LOX IMVI melanoma it was 41.3%; in the assay with SK-MEL-28 melanoma, 59.5%.

With `NS(=O)(=O)Oc1cccc(-c2nc3sccn3c2-c2ccccc2)c1`, the growth in the assay with HCT-15 colon was 29%; with HT29 colon, 27%; with SNB-75 CNS it was -9.42% (active); in the assay on SNB-19 CNS, 51.1%; in the assay on U251 CNS, 36.3%; in the assay with PC-3 prostate, 72.4%. Moreover, the growth in the assay with SK-MEL-5 melanoma was 32.3%; with UACC-62 melanoma, 36.3%; in the assay on LOX IMVI melanoma, 49.5%; in the assay with SK-MEL-28 melanoma, 60.4%.
